Measurements published in paper PMC4336329 (PLoS ONE, 2015).
In all, about 310,000 compounds went through this assay and about 2,200 (0.71%) showed an effect of 50% or more. The effect is printed as a negative number. This is one part of a sample in which strong results are shown more often than they occur.

Molecular target: human ether-à-go-go-related gene (hERG) potassium channel (human, UniProt Q12809)
Assay: primary screen, population patch clamp on CHO cells stably expressing hERG; higher = less effect of the substance
Description: Briefly, Chinese hamster ovary (CHO) cells stably expressing the hERG channel were dislodged from tissue culture flasks and dispensed into PPC plates. […] During the recording, background leak currents were estimated by a 100 ms step to -80 mV from an initial holding potential of -70 mV and subtracted from the subsequent current measurement. The campaign was conducted in two phases using slight differences in recording protocol. In the first phase, the initial voltage pulse used a 100 ms step to -30 mV from a holding potential of -70 mV, a 2 s conditioning step to +25 mV, and a 2 s test step to -30 mV. During the second phase of the screen, the potential during the conditioning step was raised to +45 mV. In both phases of the campaign, a secondary voltage pulse was applied using the same parameters as the second phase initial pulse. The initial and secondary pulses were applied in the absence of compound, and upon application of 1 μM and 10 μM test concentrations. Small molecule effects on hERG current density were quantified by […].

Chain of human ether-à-go-go-related gene (hERG) potassium channel (Q12809 whole entry, looked up): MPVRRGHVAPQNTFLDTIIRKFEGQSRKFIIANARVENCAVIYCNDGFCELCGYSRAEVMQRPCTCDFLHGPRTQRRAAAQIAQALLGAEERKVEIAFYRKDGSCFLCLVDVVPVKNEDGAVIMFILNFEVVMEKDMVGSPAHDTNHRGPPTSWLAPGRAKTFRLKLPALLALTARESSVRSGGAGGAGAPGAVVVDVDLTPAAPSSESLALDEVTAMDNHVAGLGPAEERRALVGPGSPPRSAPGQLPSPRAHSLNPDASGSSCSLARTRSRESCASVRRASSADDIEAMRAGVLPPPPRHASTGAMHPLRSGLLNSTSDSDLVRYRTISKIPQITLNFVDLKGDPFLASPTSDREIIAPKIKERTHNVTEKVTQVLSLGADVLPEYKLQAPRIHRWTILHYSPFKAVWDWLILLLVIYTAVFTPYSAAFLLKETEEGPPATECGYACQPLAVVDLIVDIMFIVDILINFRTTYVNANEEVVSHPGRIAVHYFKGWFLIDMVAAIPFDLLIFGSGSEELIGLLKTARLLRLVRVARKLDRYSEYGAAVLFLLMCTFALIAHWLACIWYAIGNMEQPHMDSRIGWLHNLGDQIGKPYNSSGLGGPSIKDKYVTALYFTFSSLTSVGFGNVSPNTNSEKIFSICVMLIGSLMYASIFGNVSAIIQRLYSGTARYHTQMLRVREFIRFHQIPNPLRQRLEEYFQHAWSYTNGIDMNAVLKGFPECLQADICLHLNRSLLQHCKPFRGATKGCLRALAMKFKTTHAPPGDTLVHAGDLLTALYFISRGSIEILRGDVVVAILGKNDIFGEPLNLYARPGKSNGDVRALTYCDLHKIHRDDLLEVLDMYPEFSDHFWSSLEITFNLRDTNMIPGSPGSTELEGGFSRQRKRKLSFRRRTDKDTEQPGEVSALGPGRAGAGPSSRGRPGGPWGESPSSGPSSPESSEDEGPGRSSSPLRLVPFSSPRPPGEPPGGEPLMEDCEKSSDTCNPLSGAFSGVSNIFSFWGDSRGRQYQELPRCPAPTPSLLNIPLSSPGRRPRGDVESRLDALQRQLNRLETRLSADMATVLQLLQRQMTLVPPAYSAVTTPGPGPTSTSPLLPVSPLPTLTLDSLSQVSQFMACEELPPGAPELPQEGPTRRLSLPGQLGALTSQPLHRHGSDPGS

Compound | hERG current change (%, negative = inhibition) at 1uM [%]
O=C(Nc1ccc2c(c1)OCO2)C1CCN(C(=O)c2ccc(Cl)cc2)CC1 | -59.6
COc1ccc(N2CCN(C(=O)CN3C(=O)C4CC=CCC4C3=O)CC2)cc1 (stereo not drawn) | 15.7
COc1ccc(-c2c[n+]3c(n2-c2ccccc2)SCC3)cc1.[Br-] | -6.21
CC1CCC(NC(=O)Cn2cnc3sccc3c2=O)CC1 (stereo not drawn) | 3.74
CCOC(=O)c1cc(S(=O)(=O)N2CCN(Cc3ccccc3)CC2)cn1C | 7.46
Cc1ccc(C(=O)N/C(=C\c2ccc(-c3ccccc3[N+](=O)[O-])o2)C(=O)NCCCN2CCOCC2)cc1 | -11.2
CCOc1ccc(NC(=S)N(CCc2c(C)[nH]c3ccccc23)Cc2cccnc2)cc1 | -4.48
COc1ccccc1NC(=S)NC(NC(=O)c1ccco1)C(Cl)(Cl)Cl (stereo not drawn) | 4.44
COc1cc(C2CC(=O)Nc3cc(C)c(C)cc32)cc(OC)c1OC (stereo not drawn) | 14.3
COc1ccc(CCN(C)C(=O)c2ccc(S(=O)(=O)Nc3ccccc3C)cc2)cc1OC | 10.8
Cn1c(=O)[nH]c(=O)c2c1nc(CN1CCN(Cc3ccccc3)CC1)n2CC(N)=O | 6.48
Cl.O=S1(=O)N=C(N(CCO)/N=C/c2ccncc2)c2ccccc21 | 7.58
Cc1ccc(OCCN(C)C(=O)c2cc(COc3ccc(F)cc3F)on2)cc1 | -0.323
O=C(OCc1cc(=O)n2c(n1)sc1ccccc12)c1ccc(O)cc1O | 7.81
CC(Nc1ccc(F)cc1)=[N+](C)CCNS(=O)(=O)c1ccc(Cl)cc1.[I-] | -45.1
CO/N=C/c1ccc(N2CCN(C(=O)c3ccc(C)cc3)CC2)c([N+](=O)[O-])c1 | -67.2
CC(C)CNc1c2c(nc3ccccc13)CCC2.Cl | -33.5
CCCC(=O)Nc1ccccc1NC(=O)CN(C)S(=O)(=O)c1ccccc1 | 9.94
Cc1ccccc1NC(=O)C1CCCN1C(=O)NC1CCCCC1 (stereo not drawn) | 17.4
COc1cccc(CNC23CC4CC(CC(C4)C2)C3)c1OCc1ccccc1.Cl | 3.29
CCOC(=O)C1(C)/C(=N/Nc2ccccc2)C(=O)C(=O)N1c1ccccc1 (stereo not drawn) | -3.13
CNC(=O)CSc1nc(-c2ccccc2)c(-c2ccccc2)[nH]1 | 3.72
Cc1c(C(=O)NCCCN2CCOCC2)sc2nc(-c3ccc(F)cc3)cn12 | -16.8
Cc1ccc(-n2nc(C)c3c2OC(N)=C(C#N)C3c2cccs2)cc1 (stereo not drawn) | 9.08
Cc1cccn2c(=O)nc(SCC(=O)NCc3ccc4c(c3)OCO4)nc12 | -1.11
Cc1c(CCOC(=O)CC23CC4CC(CC(C4)C2)C3)sc[n+]1CC(=O)c1ccc(Br)cc1.[Br-] | -63.5
Cn1c(SCc2ccc3c(c2)OCO3)nnc1-c1ccccc1 | 10.4

Compound | hERG current change (%, negative = inhibition) at 1uM [%]
Cc1c(C(=O)NCc2ccccc2CN2CCCC2)oc2ccc(F)cc12 | -57.4
COC(=O)C1=C(O)C(C(=O)OC)C(c2ccc(C)cc2)C(C#N)(C#N)C1c1ccc(C)cc1 (stereo not drawn) | 6.75
COc1ccc(CN(C)C(=O)c2cc(S(=O)(=O)N3CCCCCC3)ccc2OC)cc1OC | 4.44
CCN(CC)CCC(c1ccc2c(c1)OCO2)c1c(O)cc(OC)cc1OC (stereo not drawn) | -73.4
O=[N+]([O-])c1ccc(-c2ccc(S(=O)(=O)NCCN3CCCC3)cc2)cc1 | -77.3
COc1ccc(CCNC(=O)C(C)n2nc(C)n3c(cc4occc43)c2=O)cc1OC (stereo not drawn) | 12.2
CCCn1c2ccccc2c2cnn(CC(=O)NC3CCCC(C)C3C)c(=O)c21 (stereo not drawn) | 11.4
COc1cccc(/C=C/C(=O)Nc2ccc3c(c2)OCCO3)c1OC | 15.5
CC(C)C(=O)Nc1ccc2c(c1)nc(CCN1CCN(c3ccccn3)CC1)n2C | 6.24
CCOC(=O)N/N=C/c1ccc(C)o1 | 5.21
CCc1ccc2oc(=O)cc(CN3CCN(Cc4ccccc4)CC3)c2c1 | -17.6
Cc1ccccc1CSc1ccc2nnc(-c3ccccn3)n2n1 | -50.9
C/C=C/c1ccc(OC(C)=O)c(OC)c1 | 8.76
Cc1nc2cc(NC(=O)NCc3ccccc3)ccc2o1 | 16.2
COc1ccc2nc(C)cc(N3CCN(c4ccccc4)CC3)c2c1 | -29
O=C1/C(=C/c2cccc(Cl)c2)CSc2sccc21 | 16
CCN(CC)CCN(Cc1cc2cc(C)ccc2[nH]c1=O)C(=S)Nc1ccccc1 | -23.4
CCOC(=O)C(NC(C)=O)(Nc1ccc(S(=O)(=O)Nc2ncccn2)cc1)C(F)(F)F (stereo not drawn) | 18.1
CCC(=O)Nc1ccc(Oc2ccc3c(c2)C(=O)N(c2ccc(O)cc2)C3=O)cc1 | 13.7
N#Cc1cccnc1N1CCN(C(=O)c2cccs2)CC1 | 7.29
COC(=O)c1ccccc1NC(=S)NC(=O)c1ccc2c(c1)OCO2 | 20.6
Cc1ccc(P(=S)(c2ccc(C)o2)N2CCOCC2)o1 | 3.25
COc1ccc(/C=C(\NC(=O)c2ccc([N+](=O)[O-])cc2)C(=O)N2CCOCC2)cc1 | -54.9
N=c1c(S(=O)(=O)c2ccccc2)cc2c(=O)n3ccccc3nc2n1C1CCCC1 | 8.93
CCCCC(=O)Nc1cccc(NC(=O)CC)c1 | 10.3
CN1CC(C(=O)c2ccc([N+](=O)[O-])cc2)C(c2ccc(Cl)cc2)C1 (stereo not drawn) | -77.1
N#Cc1ccc(-c2ccc(OCC3CNC(=O)O3)cc2)cc1 (stereo not drawn) | 8.74
